# Source: PubChem BioAssay (NCI)
# Compounds without any hit were thinned out: in the full panel of roughly 79,000, 15% have a hit. Values without a mark were called inactive. Calls of active or inactive are those of the source. No stated cut-off is given here; in the data, active means growth inhibition above about 70%; inactive means the rest.
# What was measured:
# [1] = NCI Yeast Anticancer Drug Screen. Data for the rad52 strain (AID 147);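 further: 0% = growth of vehicle-treated control cultures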; conditions: S. cerevisiae rad52 mutant growth inhibition, stronger effect = higher value
# Outline: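 Growth of repair-deficient yeast cells was compared between compound-treated and vehicle-treated cultures to give percent inhibition.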
# [2] = NCI Yeast Anticancer Drug Screen. Data for the wt1 strain (AID 149);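 further: 0% = growth of vehicle-treated wt1 cultures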; conditions: S. cerevisiae wt1 strain (SPY 50644) growth inhibition, stronger effect = higher value
# Outline: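 Using yeast strain wt1, compound-induced growth inhibition was determined against vehicle-treated cultures.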
# [3] = NCI Yeast Anticancer Drug Screen. Data for the rad50EPP+ strain (AID 151);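 further: 0% = growth of vehicle-treated control cultures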; conditions: S. cerevisiae rad50 mutant strain, stronger effect = higher value
# Outline: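 Measured: growth inhibition of rad50EPP+ yeast. Reference: vehicle-treated controls. Screen uses strains with defined genetic alterations in DNA damage repair or cell cycle control.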
# [4] = NCI Yeast Anticancer Drug Screen. Data for the rad50 strain (AID 155);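 further: 0% = growth of vehicle-only cultures of the same strain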; conditions: S. cerevisiae rad50 strain growth inhibition, stronger effect = higher value
# Outline: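 Relative growth inhibition (compound vs vehicle) was measured in yeast with a defined repair-gene alteration.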
# [5] = NCI Yeast Anticancer Drug Screen. Data for the mec2-1 strain (AID 157); conditions: S. cerevisiae mec2-1 strain, stronger effect = higher value
# Outline: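 Compounds were applied to mec2-1 yeast cells. Their growth was then compared with that of vehicle-treated cultures to give growth inhibition.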
# [6] = NCI Yeast Anticancer Drug Screen. Data for the sgs1 mgt1 strain (AID 161);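 further: 0% = growth of cultures given vehicle only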; conditions: S. cerevisiae sgs1 mgt1 strain, stronger effect = higher value
# Outline: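 Percent growth inhibition was derived by comparing compound-exposed mutant yeast with vehicle-exposed cultures. The strain carries alterations in DNA damage repair.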
# [7] = NCI Yeast Anticancer Drug Screen. Data for the CLN2oe strain (AID 163);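 further: 0% = growth of vehicle-only control cultures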; conditions: S. cerevisiae CLN2oe strain, stronger effect = higher value
# Outline: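 Cells of an engineered yeast line with disturbed cell-cycle regulation are treated with compound. Inhibition of growth is then calculated relative to the vehicle-treated reference.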
# [8] = NCI Yeast Anticancer Drug Screen. Data for the cln2 rad14 strain (AID 165);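 further: 0% = growth equal to vehicle treated cultures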; conditions: S. cerevisiae cln2 rad14 strain, stronger effect = higher value
# Outline: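 Strain: cln2 rad14 yeast, altered in cell cycle control and DNA damage repair. Read-out: growth inhibition vs vehicle.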
# [9] = NCI Yeast Anticancer Drug Screen. Data for the bub3 strain (AID 167); conditions: S. cerevisiae bub3 mutant strain, stronger effect = higher value
# Outline: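 Screening used yeast with an engineered genetic alteration affecting cell cycle control. Compound-exposed cultures were compared with vehicle cultures, and reduced growth was taken as inhibition.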
# [10] = NCI Yeast Anticancer Drug Screen. Data for the wt2 strain (AID 169);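 further: 0% = growth of vehicle-treated yeast cultures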; conditions: S. cerevisiae wt2 strain growth inhibition, stronger effect = higher value
# Outline: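 Growth of compound-treated yeast is measured and expressed as inhibition relative to vehicle-only controls.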
# [11] = NCI Yeast Anticancer Drug Screen. Data for the mlh1 strain (AID 171);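 further: 0% = growth of vehicle-treated control cultures of the same strain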; conditions: S. cerevisiae mlh1 strain growth inhibition, stronger effect = higher value
# Outline: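 Test agents were incubated with yeast bearing a defined DNA damage repair or cell cycle control alteration; values are growth inhibition normalised to vehicle-treated cultures.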
# [12] = NCI Yeast Anticancer Drug Screen. Data for the sgs1 strain (AID 173);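 further: 0% = growth of vehicle-only control cultures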; conditions: S. cerevisiae sgs1 mutant, stronger effect = higher value
# Outline: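 Strain with an altered DNA repair or cell cycle pathway exposed to compound. Growth then measured. Value = inhibition versus vehicle control.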
# [13] = NCI Yeast Anticancer Drug Screen. Data for the mlh1 rad18 strain (AID 175); conditions: S. cerevisiae mlh1 rad18 strain growth inhibition, stronger effect = higher value
# Outline: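 A repair-deficient yeast strain is exposed to test compound, and growth is scored relative to vehicle-treated controls.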
# [14] = NCI Yeast Anticancer Drug Screen. Data for the rad18 strain (AID 177); conditions: S. cerevisiae rad18 mutant growth inhibition, stronger effect = higher value
# Outline: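 DNA-repair-defective yeast; compound treatment; growth inhibition scored against vehicle.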
# [15] = at 5.0 µM (retest, dose inferred, filed as 0.5)
# [16] = at 50.0 µM (retest, dose inferred, filed as 5.0)
smiles,measurement,setting,value
CC1CCC(C2=CSC3CCCCC3N2)CC1 (stereo not drawn),growth inhibition,[1]; at 1.2 µM,21%
same,growth inhibition,[1]; at 3.7 µM,21%
same,growth inhibition,[1]; at 11.0 µM,21%
same,growth inhibition,[1]; at 33.0 µM,37%
same,growth inhibition,[1]; at 100.0 µM,78% (active)
same,growth inhibition,[2]; at 1.2 µM,14%
same,growth inhibition,[2]; at 3.7 µM,-2%
same,growth inhibition,[2]; at 11.0 µM,3%
same,growth inhibition,[2]; at 33.0 µM,31%
same,growth inhibition,[2]; at 100.0 µM,65%
same,growth inhibition,[3]; at 1.2 µM,1%
same,growth inhibition,[3]; at 3.7 µM,-14%
same,growth inhibition,[3]; at 11.0 µM,-8%
same,growth inhibition,[3]; at 33.0 µM,14%
same,growth inhibition,[3]; at 100.0 µM,71% (active)
same,growth inhibition,[4]; at 1.2 µM,16%
same,growth inhibition,[4]; at 3.7 µM,23%
same,growth inhibition,[4]; [15],17%
same,growth inhibition,[4]; at 11.0 µM,20%
same,growth inhibition,[4]; at 33.0 µM,37%
same,growth inhibition,[4]; [16],13%
same,growth inhibition,[4]; at 50.0 µM,43%
same,growth inhibition,[4]; at 100.0 µM,74% (active)
same,growth inhibition,[5]; at 1.2 µM,-36%
same,growth inhibition,[5]; at 3.7 µM,5%
same,growth inhibition,[5]; [15],-6%
same,growth inhibition,[5]; at 11.0 µM,3%
same,growth inhibition,[5]; at 33.0 µM,14%
same,growth inhibition,[5]; [16],71% (active)
same,growth inhibition,[5]; at 50.0 µM,56.5%
same,growth inhibition,[5]; at 100.0 µM,80% (active)
same,growth inhibition,[6]; [15],-4%
same,growth inhibition,[6]; [16],28%
same,growth inhibition,[6]; at 50.0 µM,51.1%
same,growth inhibition,[7]; at 1.2 µM,-3%
same,growth inhibition,[7]; at 3.7 µM,13%
same,growth inhibition,[7]; at 11.0 µM,0%
same,growth inhibition,[7]; at 33.0 µM,22%
same,growth inhibition,[7]; at 100.0 µM,45%
same,growth inhibition,[8]; [15],32%
same,growth inhibition,[8]; [16],42%
same,growth inhibition,[8]; at 50.0 µM,11.6%
same,growth inhibition,[9]; at 1.2 µM,5%
same,growth inhibition,[9]; at 3.7 µM,-4%
same,growth inhibition,[9]; [15],42%
same,growth inhibition,[9]; at 11.0 µM,5%
same,growth inhibition,[9]; at 33.0 µM,29%
same,growth inhibition,[9]; [16],84% (active)
same,growth inhibition,[9]; at 50.0 µM,66%
same,growth inhibition,[9]; at 100.0 µM,73% (active)
same,growth inhibition,[10]; at 1.2 µM,-8%
same,growth inhibition,[10]; at 3.7 µM,-3%
same,growth inhibition,[10]; at 11.0 µM,-4%
same,growth inhibition,[10]; at 33.0 µM,19%
same,growth inhibition,[10]; at 100.0 µM,74% (active)
same,growth inhibition,[11]; at 1.2 µM,6%
same,growth inhibition,[11]; at 3.7 µM,4%
same,growth inhibition,[11]; at 11.0 µM,11%
same,growth inhibition,[11]; at 33.0 µM,28%
same,growth inhibition,[11]; at 100.0 µM,74% (active)
same,growth inhibition,[12]; at 1.2 µM,15%
same,growth inhibition,[12]; at 3.7 µM,5%
same,growth inhibition,[12]; at 11.0 µM,14%
same,growth inhibition,[12]; at 33.0 µM,35%
same,growth inhibition,[12]; at 100.0 µM,67%
same,growth inhibition,[13]; [15],7%
same,growth inhibition,[13]; [16],85% (active)
same,growth inhibition,[13]; at 50.0 µM,38.8%
same,growth inhibition,[14]; at 1.2 µM,-5%
same,growth inhibition,[14]; at 3.7 µM,-6%
same,growth inhibition,[14]; at 11.0 µM,-6%
same,growth inhibition,[14]; at 33.0 µM,3%
same,growth inhibition,[14]; at 100.0 µM,45%
